EBNA-1 inh: blocks EBNA-1 binding to DNA. inhibition, % at 14.8 µM. EBNA-1 DNA binding, fluorescence polarization. AID 1950. actives 0.34% (n = 300,000); in the data active = inhibition above about 28%
ZTA counter: counter-screen for EBNA-1 inhibitors: inhibitors of Epstein-Barr virus ZTA | AID 2234 | ZTA-DNA binding, fluorescence polarization | actives 0.15% (n = 320,000) | inhibition, % at 11 µM; in the data active = inhibition above about 33%
Target sequence (P03206 whole entry, looked up): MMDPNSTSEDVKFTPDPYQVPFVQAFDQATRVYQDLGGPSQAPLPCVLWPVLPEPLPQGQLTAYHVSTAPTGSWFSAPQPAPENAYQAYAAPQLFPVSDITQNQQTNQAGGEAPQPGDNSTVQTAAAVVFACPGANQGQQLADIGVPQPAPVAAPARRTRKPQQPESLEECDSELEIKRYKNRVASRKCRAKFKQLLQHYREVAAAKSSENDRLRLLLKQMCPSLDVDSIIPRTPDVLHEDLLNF
PREPL inhibitor: inhibits the human prolyl oligopeptidase-like enzyme | actives 0.68% (n = 320,000) | recombinant PREPL, fluorescence polarization activity-based probe | AID 2751 | inhibition, % at 5.96 µM; in the data active = inhibition above about 43%;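 also: 0% = enzyme with DMSO and 100% = wells lacking enzyme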
LYPLA2 inh: LYPLA2 (human) inhibition in PME1 counter-screen. recombinant LYPLA2, FP-Rh probe fluorescence polarization. O95372. actives 0.38% (n = 320,000). inhibition, % at 5.9 µM;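 active = inhibition above the screen-wide mean plus 3 SD, limit set per campaign, cut at about 26% in these data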;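 also: 0% = LYPLA2 with DMSO and 100% = wells lacking LYPLA2 enzyme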
LYPLA1 counter: counter-screen for PME1 inhibitors: inhibitors of human LYPLA1 | O75608 | inhibition, % at 5.9 µM | recombinant LYPLA1, FP-Rh probe fluorescence polarization | actives 0.16% (n = 320,000);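 active = inhibition above the mean of all tested compounds plus 3 SD, set per campaign, cut at about 14% in these data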;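 also: inhibitors block serine hydrolase probe labeling of LYPLA1 so polarization falls; 0% = enzyme with DMSO and 100% = wells lacking LYPLA1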
LYPLA1 confirm: LYPLA1 (human) inhibition, confirmation counter-screen; shares compounds with LYPLA1 counter; recombinant LYPLA1, FP-Rh probe fluorescence polarization; inhibition, % at 5.9 µM; actives 69% (n = 480);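 active = mean inhibition across replicates above the hit cutoff set in the primary screen, cut at about 15% in these data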;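 also: loss of FP-Rh probe labeling of LYPLA1 seen as lower polarization; 0% = LYPLA1 with DMSO and 100% = wells lacking LYPLA1 enzyme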
An asterisk follows results filed as active; / = no result shown. Compounds with a hit are over-represented: about 1.3% of the library has one in this group of screens.

SMILES	EBNA-1 inh	ZTA counter	PREPL inhibitor	LYPLA2 inh	LYPLA1 counter	LYPLA1 confirm
O=c1oc2ccccc2c2oc3cc(O)c(O)cc3c12	7.9	11.7	25.6	-13.8	-15.8	/
O=C(NCCc1ccc(C(F)(F)F)cc1)c1ccc(Cl)nc1	-11.1	-4.4	-1.3	-3.1	1.8	/
COc1ccccc1Nc1nc(C)nc2c1oc1ccccc12	-3.3	13.1	-3.8	1.2	0.5	/
Cc1ccc(NC(=O)COC(=O)C2CC3C=CC2C3)cc1S(=O)(=O)N1CCCCC1 (stereo not drawn)	2.1	4.7	1.0	5.5	19.5*	33.1*
COc1cc(NC(=O)C2CCC(CNc3c(N4CCC(C)CC4)c(=O)c3=O)CC2)cc(OC)c1 (stereo not drawn)	4.9	-0.1	5.4	3.6	39.5*	39.9*
CC1Cc2cc(S(=O)(=O)N3CCCCC3)ccc2N1C(=O)C1CCC1 (stereo not drawn)	4.0	19.7	4.8	-0.7	19.0*	23.8*
Cn1c(=O)[nH]c(=O)c2c1nc(N/N=C/c1ccncc1)n2Cc1ccc(Cl)cc1	0.2	8.9	-1.4	2.6	-1.4	/
CC(=O)N1CCN(C(=O)COc2ccc(N(C)S(=O)(=O)c3cccs3)cc2)CC1	-2.7	8.9	-1.4	3.9	23.8*	-1.8
CCc1c(C)nc2cc(-c3ccc(OC)c(OC)c3)nn2c1N1CCC(C)CC1	-14.1	12.6	6.8	-0.8	-0.9	/
O=S1(=O)CCOCCCN1Cc1ccccc1F	-4.8	-0.8	7.1	-3.0	-1.4	/
CCC(CC)c1nnc(NC(=O)c2cccc(S(=O)(=O)N3CCOCC3)c2)s1	/	/	22.9	/	/	/
CC1Cc2cc(S(=O)(=O)N3CCC(C(=O)N(C)Cc4ccco4)CC3)ccc2N1C(=O)C1CCC1 (stereo not drawn)	-1.6	1.1	7.0	11.1	19.2*	28.8*
Cc1ccc(-c2nn(-c3ccccc3)cc2/C=C/C(=O)O)o1	-10.7	-21.4	-3.6	-6.6	4.2	/
O=C(Nc1ccc(Oc2cccnc2)cc1)C1CCN(Cc2cc(Cl)ccc2O)CC1	-3.2	-8.3	-26.1	25.3	21.3*	18.0*
CCOc1cc(CN2CCCC(C(=O)c3cccc(C(F)(F)F)c3)C2)ccc1O (stereo not drawn)	4.1	-8.4	-13.8	-0.6	35.0*	42.4*
COc1ccc(CC(=O)Nc2ccc(S(=O)(=O)N3CCC(C)CC3)cc2)c(OC)c1	/	8.2	10.4	-2.6	17.1*	-4.6
O=C1c2ccc3c4c(ccc(c24)C(=O)N1c1cccc(O)c1)C(=O)N(c1cccc(O)c1)C3=O	5.2	8.0	28.0	-1.9	-5.0	/
COc1cc(NC(=O)C2CCC(CNc3c(N4CCCCC4)c(=O)c3=O)CC2)cc(OC)c1 (stereo not drawn)	-8.2	-7.8	5.2	6.0	24.3*	30.9*
COc1ccc(-c2nnc(Nc3nc4c(OC)cccc4s3)o2)cc1	-13.0	1.0	19.0	18.0	17.4*	41.4*
COc1ccc(NC(=O)C2CCC(CNc3c(N4CCC(C)CC4)c(=O)c3=O)CC2)cc1OC (stereo not drawn)	-2.4	-7.2	4.0	5.9	23.7*	26.3*
CN1CC=C2C(C#N)=C(N)C(C#N)(C#N)[C@H](c3ccoc3)[C@H]2C1	-2.0	-8.5	33.5	13.9	14.3*	0.4
CCN(CC)S(=O)(=O)c1cccc(NC(=O)COC(=O)C2CC3C=CC2C3)c1 (stereo not drawn)	10.9	10.0	15.2	12.6	30.4*	28.1*
COc1ccccc1/C=C/C=N/N1CCN(Cc2ccccc2)CC1	0.9	-3.8	10.3	16.4	18.7*	12.4
O=C(NC1CCC(O)CC1)c1ccc(-c2ccc([N+](=O)[O-])cc2)o1 (stereo not drawn)	-4.9	-9.1	19.4	5.9	2.9	/
O=C(Nc1cccc(C(F)(F)F)c1)c1cc[n+]([O-])cc1	-4.8	-3.4	16.8	0.5	-0.3	/
CC1CCN(S(=O)(=O)c2ccc3c(c2)CC(C)N3C(=O)C2CCC2)CC1 (stereo not drawn)	7.7	-8.8	19.7	4.5	25.0*	33.8*
